Growth inhibition data for 21 molecules are collected here from PubChem BioAssay (NCI).

SMILES strings stand for the structures. This is part of a sample that, as a whole, favours compounds with a hit. Of some 79,000 tested, about 15% had one in any assay. A number with no mark means an inactive call. Activity calls are given as the source filed them. Cut-off read from the data, not from the text of the source: active = growth inhibition above about 70%; inactive = the rest.

The nature of assay [1]: NCI Yeast Anticancer Drug Screen. Data for the rad50 strain (AID 155).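 Note: 0% = growth of vehicle-only cultures of the same strain.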 The note with it: S. cerevisiae rad50 strain growth inhibition; at 50.0 µM; stronger effect = higher value. Summed up: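 Vehicle-treated cultures provide the reference for the growth inhibition reported for compound-exposed, repair-deficient yeast.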
Assay [2] can be described thus: NCI Yeast Anticancer Drug Screen. Data for the mec2-1 strain (AID 157). The note with it: S. cerevisiae mec2-1 strain, at 50.0 µM, stronger effect = higher value. In a few lines: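 Strain: mec2-1 (DNA repair/cell cycle alteration). Compound exposure, then growth measured; inhibition expressed relative to vehicle.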
A short description of assay [3]: NCI Yeast Anticancer Drug Screen. Data for the sgs1 mgt1 strain (AID 161).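 Note: 0% = growth of cultures given vehicle only.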 The note with it: S. cerevisiae sgs1 mgt1 strain, at 50.0 µM, stronger effect = higher value. Summed up: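 Genetically altered yeast, compound exposure, growth inhibition relative to vehicle.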
A short description of assay [4]: NCI Yeast Anticancer Drug Screen. Data for the cln2 rad14 strain (AID 165).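 Note: 0% = growth equal to vehicle treated cultures.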 The note with it: S. cerevisiae cln2 rad14 strain, at 50.0 µM, stronger effect = higher value. In a few lines:
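Compounds are applied to the cln2 rad14 yeast strain, and growth is then compared with that of vehicle-treated cultures to give inhibition.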

Assay [5] in a line: NCI Yeast Anticancer Drug Screen. Data for the bub3 strain (AID 167). The note with it: S. cerevisiae bub3 mutant strain, at 50.0 µM, stronger effect = higher value. Summed up:
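Mutant yeast screening strain plus compound; vehicle-treated cultures serve as the 0% inhibition reference.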

A short description of assay [6]: NCI Yeast Anticancer Drug Screen. Data for the mlh1 rad18 strain (AID 175). As to conditions: S. cerevisiae mlh1 rad18 strain growth inhibition; at 50.0 µM; stronger effect = higher value. Summed up:
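Read-out is yeast growth inhibition, calculated against vehicle-only controls. The compound was applied to a strain engineered with DNA damage repair alterations.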

Turning to `Cn1cc2c(=O)n(OS(=O)(=O)c3ccccc3)c(=O)[nH]c2n1`, the growth inhibition is 12.8% in assay [1]; -11.8% in assay [2]; -4.55% in assay [3]; -4.4% in assay [4]; -5.2% in assay [5]; 8.8% in assay [6].
On to `O=c1oc2ccccc2cc1F`, for which the growth inhibition is 16.4% in assay [1]; 7.2% in assay [2]; -9.75% in assay [3]; 5.3% in assay [4]; 16.9% in assay [5]; 21.4% in assay [6].
For the molecule `OC(C1=C/C(=C\c2ccncc2)c2ccccc21)c1ccncc1` (stereo unspecified), the growth inhibition in assay [1] was 84.7% (active); in assay [2], 86.5% (active); in assay [3], 96.8% (active); in assay [4] it was 47.6%; in assay [5] it was 86.3% (active); in assay [6], 93% (active).
Take `COC(=O)[C@H]1[C@H]2C[C@@H]3c4[nH]c5ccccc5c4CCN3C[C@H]2C[C@@H](O)[C@@H]1OC(=O)c1cc(OC)c(OC)c(OC)c1`: the growth inhibition in assay [1] was 23.1%; in assay [2], -1.35%; in assay [3], 19.4%; in assay [4], 8.75%; in assay [5], 21%; in assay [6], 20.9%.
On to `CCCCCCC(O)Cc1ccccc1` (stereo unspecified), for which the growth inhibition is 5.95% in assay [1]; 5.1% in assay [2]; -5.5% in assay [3]; -12.3% in assay [4]; -24.9% in assay [5]; 1.2% in assay [6].
With `NCC=C1C2CC3CC(C2)CC1C3`, the growth inhibition is 1.9% in assay [1]; -7.25% in assay [2]; 1.4% in assay [3]; -26.4% in assay [4]; -13.7% in assay [5]; 12.6% in assay [6].
With `C=C1CC(C)(COc2cc(=O)oc3ccccc23)OC1=O` (stereo unspecified), the growth inhibition in assay [1] was 51%; in assay [2], 30.3%; in assay [3] it was 53.2%; in assay [4], 38.5%; in assay [5] it was 25.6%; in assay [6], 40.5%.
For the molecule `CCOC(=O)C(Br)CN1C(=O)c2ccccc2C1=O` (stereo unspecified), the growth inhibition was 5.5% in assay [1]; -7.1% in assay [2]; -5.35% in assay [3]; 12.6% in assay [4]; 42% in assay [5]; 13.6% in assay [6].
For `S=C(NCc1ccncc1)Nc1ccccc1Cl`, the growth inhibition in assay [1] is 2.75%; in assay [2] it was -0.5%; in assay [3], -4.7%; in assay [4], 12.7%; in assay [5], 6.1%; in assay [6], 9.55%.
With `CCOC(=O)Oc1cc2c(ccn2C)c2c1c1ccccc1n2C(=O)OCC`, the growth inhibition in assay [1] was 2.25%; in assay [2], -1.8%; in assay [3] it was -26.6%; in assay [4], 8.9%; in assay [5], 13.6%; in assay [6], 0.4%.
With `CC(=O)OC(C)c1cc2c(s1)C(=O)c1sccc1C2=O` (stereo unspecified), the growth inhibition in assay [1] was 88.6% (active); in assay [2], 91% (active); in assay [3] it was 88.8% (active); in assay [4], 89% (active); in assay [5], 89.3% (active); in assay [6], 89.5% (active).
For `O=C(c1ccc2c(c1)no[n+]2[O-])N(CCO)CCO`, the growth inhibition is 58.8% in assay [1]; 8.45% in assay [2]; 47.1% in assay [3]; 92.5% (active) in assay [4]; 28.4% in assay [5]; 19.9% in assay [6].
For `COC1=CC(=O)C(C2CC(=O)c3c(O)cc(O)cc3O2)=CC1=O` (stereo unspecified), the growth inhibition was -4.2% in assay [1]; 0.85% in assay [2]; 11.2% in assay [3]; 7.95% in assay [4]; -20.8% in assay [5]; -63.9% in assay [6].
On to `O=C(c1ccccc1)C(O)(c1ccccc1)C(c1ccccc1)c1ccccc1` (stereo unspecified), for which the growth inhibition in assay [1] is 5.8%; in assay [2] it was 18.6%; in assay [3] it was 16.9%; in assay [4], 13%; in assay [5], 6.75%; in assay [6], 8.05%.
`O=C(O)c1c(F)c(F)c(-c2c(F)c(F)c(C(=O)O)c(C(=O)O)c2F)c(F)c1C(=O)O`: the growth inhibition was 1.5% in assay [1]; 5.5% in assay [2]; -5% in assay [3]; 7.05% in assay [4]; 0.55% in assay [5]; -6.45% in assay [6].
As to `CC(=NNC(=S)Nc1cccc(C)c1)c1cccc(C(C)=NNC(=S)Nc2cccc(C)c2)n1`, the growth inhibition in assay [1] is 37.4%; in assay [2] it was 41.2%; in assay [3], 62.6%; in assay [4], 29.1%; in assay [5] it was 35.4%; in assay [6] it was 47.2%.
On to `CS(=O)c1ccc(/C=C2/C=Cc3ccccc32)cc1` (stereo unspecified), for which the growth inhibition is 32.8% in assay [1]; 27.3% in assay [2]; 30.5% in assay [3]; 22.1% in assay [4]; 48.7% in assay [5]; 36% in assay [6].
Regarding `COC1=C(NCC(C)C)C(=O)C(OC)=C(NCC(C)C)C1=O`, the growth inhibition in assay [1] is -3.05%; in assay [2], 8.75%; in assay [3], 1.7%; in assay [4] it was -57.7%; in assay [5], 3.25%; in assay [6] it was -12.1%.
Regarding `CC(=O)Nc1ccc(/C=N/NC(=O)COCC(=O)N/N=C/c2ccc(NC(C)=O)cc2)cc1`, the growth inhibition in assay [1] is 7.8%; in assay [2], 11.1%; in assay [3] it was 0.15%; in assay [4], 86.3% (active); in assay [5], -3.2%; in assay [6], -9.65%.
Consider `CC(=O)Nc1ccc2nc(/C=C/c3ccc(N(C)C)cc3)c(=O)oc2c1`, for which the growth inhibition in assay [1] was 38.5%; in assay [2], 18.6%; in assay [3], 25.5%; in assay [4], 16.7%; in assay [5] it was 20.1%; in assay [6], 29.9%.
On to `COc1ccc2nc(C(C)(O)c3ccccc3)ccc2c1` (stereo unspecified), for which the growth inhibition in assay [1] was -1.6%; in assay [2] it was -8.15%; in assay [3] it was 6%; in assay [4], -6.85%; in assay [5], 2.65%; in assay [6], -29.1%.
